Consider 18 compounds from PubChem BioAssay (NCATS).

The nature of experiment [1]: Primary qHTS for inhibitors of nuclear receptor binding SET domain protein 2 (NSD2) in an RCH-ACV wild type WT cells (2C) (AID 1645877). Also: nearly all actives have a fitted effect of over 70% in size. Also: potency is read from the fitted curve at half-maximal effect.
Experiment [2] addresses Glutathione peroxidase 1 (Homo sapiens) (UniProt P07203). Put plainly: Primary qHTS Assay for Inhibitors of Recombinant Selenoprotein Glutathione Peroxidase 1 (GPX1) (AID 1845191). Also: nearly all actives have a fitted effect of over 65% in size. As to activity, negative = inhibition: % is scaled to controls: 0 for no effect and ±100 for the full control effect. In short, it runs like this: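 GR-coupled readout: NADPH consumption tracked by fluorescence, ex 340/em 450 nm, at t=0 and after 15 min at RT. Final mix 10 nM GPX1, 1 mM GSH, 0.5 mM CHP, 0.5 mM NADPH, 100 nM GR, 0.01% BSA, following 30 min enzyme–compound preincubation.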
On the technique in general: In qHTS, concentration-response curves come from the screen itself.

The target of experiment [3] is Phospholipid hydroperoxide glutathione peroxidase GPX4 (Homo sapiens) (UniProt P36969). Put plainly: Primary qHTS Assay for Inhibitors of Recombinant Selenoprotein Glutathione Peroxidase 4 (GPX4) (AID 1845192). Also: nearly all actives have a fitted effect of over 65% in size. In short, it runs like this: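 Steps: GPX4 plus compound, 30 min RT; add GR/GSH/NADPH master mix; start with cumene hydroperoxide; read 340/450 nm fluorescence at 0 and 15 min. Finals were 200 nM GPX4, 1 mM GSH, 0.5 mM CHP, 0.5 mM NADPH, 100 nM GR.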

For experiment [4], the target named is Luciferin 4-monooxygenase (Photinus pyralis) (UniProt P08659). Nature of the experiment: Primary firefly luciferase (FLuc) qHTS assay for identification of artifact compounds. (AID 1845220). Also: nearly all actives have a fitted effect of over 60% in size. The method in brief:
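Enzymatic FLuc inhibition assay: compounds pre-exposed to luciferin/ATP (10 uM each) for 15 min, then purified P. pyralis enzyme at 10 nM added. Read-out: luminescence at 5 min.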

A short description of experiment [5]: Primary fluorescence-based thiol-reactive (MSTI) qHTS assay for identification of artifact compounds. (AID 1845221). Also: nearly all actives have a fitted effect of over 65% in size. Also: potency is read from the fitted curve at half-maximal effect.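 As to activity change, negative = thiol reactive: series mostly up to about 54 µM; thiol-reactive compounds lower the probe fluorescence signal.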 The method in brief:
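Curve-fitted percent inhibition (4-parameter Hill) derived from fluorescence, Ex 525/Em 598 nm, scaled with Acetyl-MSTI and MSTI; 1 h incubation at room temperature.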

Experiment [6] deals with Nanoluciferase (engineered Oplophorus gracilirostris luciferase). Put plainly: Primary Nanoluciferase (NLuc) qHTS assay for identification of artifact compounds. (AID 1845222).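 Also: NLuc secreted into diluted conditioned medium of S16 cells; series mostly up to about 54 µM; 0% = DMSO and -100% = no enzyme.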 The method in brief: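 S16 cell supernatant NLuc, 1:55; cpds qHTS; 15 min RT dark; Nano-Glo substrate 1:100, 5 min; luminescence; Hill fit of % inhibition.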
Experiment [7] is described as follows: Primary redox qHTS assay for identification of artifact compounds. (AID 1845223).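 Also: 0% = DMSO and 100% = reference compound.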 In short, it runs like this: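 Redox-cycling detection via DTT (250 uM final) oxidation coupled to Amplex Red (25 uM)/HRP (250 mU/mL) in HBSS. 15 min preincubation plus 30 min after DTT, room temperature. Ex/Em 525/598 nm; 4-parameter Hill fit against DMSO and 10 uM DA3003.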

Structures are written as SMILES. Values without a mark were called inactive. Inconclusive results are not listed. Activity calls are given as the source filed them. Calls follow the shape of the dose curve; as a rule, active = well fitted curve in the direction sought with a large enough effect; inconclusive = small, poorly fitted or top-dose-only effect, or another doubt; inactive = no such curve, though single readings can be large; an effect the other way counts as inactive or inconclusive.

Chain of Phospholipid hydroperoxide glutathione peroxidase GPX4 (Homo sapiens) (P36969 whole entry, looked up): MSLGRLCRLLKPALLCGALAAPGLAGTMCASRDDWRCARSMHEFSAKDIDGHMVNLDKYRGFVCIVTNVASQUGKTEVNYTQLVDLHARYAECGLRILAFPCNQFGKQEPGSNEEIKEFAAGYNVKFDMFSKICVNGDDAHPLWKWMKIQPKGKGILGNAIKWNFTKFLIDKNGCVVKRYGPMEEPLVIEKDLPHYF
Chain of Glutathione peroxidase 1 (Homo sapiens) (P07203 whole entry, looked up): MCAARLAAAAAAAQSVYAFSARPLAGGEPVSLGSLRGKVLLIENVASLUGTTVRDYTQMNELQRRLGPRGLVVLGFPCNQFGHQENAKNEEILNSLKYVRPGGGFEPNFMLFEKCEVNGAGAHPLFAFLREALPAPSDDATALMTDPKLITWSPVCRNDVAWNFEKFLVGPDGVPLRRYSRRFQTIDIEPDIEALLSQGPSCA

`CCCCNc1ccc(-c2ccc(CN3CCOCC3)cn2)c(NC2CCC(O)CC2)c1` (stereo unspecified): the Potency in experiment [1] was 796 nM (active). Also, the Potency entry in experiment [2], in experiment [3], in experiment [4], in experiment [5], in experiment [6] and in experiment [7] was “inactive” in each case.
As to `CC1(C)CC2C(C1)C(C)(O)C13CC1(COC3=O)C2O` (stereo unspecified), the Potency result in experiment [1], in experiment [2], in experiment [3], in experiment [4], in experiment [5] and in experiment [6] was “inactive” throughout. In addition, the Potency entry in experiment [7] was “inactive”.
`COC(=O)N(C)c1c(N)nc(-c2nn(Cc3ccccc3F)c3ncccc23)nc1N`: the Potency result in experiment [1], in experiment [2], in experiment [3], in experiment [4], in experiment [5] and in experiment [6] was “inactive” throughout. For the same compound, the Potency result in experiment [7] is “inactive”.
On to `C=C1CCC[C@]2(C)CC[C@@H](C(=C)C(=O)O)[C@H](O)[C@@H]12`, for which the Potency entry in experiment [1], in experiment [2], in experiment [3], in experiment [4], in experiment [5] and in experiment [6] was “inactive” in each case. Besides, the Potency result in experiment [7] is “inactive”.
In the case of `CN(C)C1CCN(C(=O)c2ccc(NC(=O)Nc3ccc(-c4nc(N5CCOCC5)nc(N5CCOCC5)n4)cc3)cc2)CC1`, the Potency in experiment [1] is 33.2 nM (active). The Potency entry in experiment [2], in experiment [3], in experiment [4], in experiment [5], in experiment [6] and in experiment [7] was “inactive” throughout.
As for `COc1ccc(Oc2cc(C)c(-c3csc(NC(=O)c4ccncc4)n3)c(C)c2)cc1`, in experiment [1], the Potency was 916 nM (active). Besides, the Potency entry in experiment [2], in experiment [3], in experiment [4], in experiment [5], in experiment [6] and in experiment [7] was “inactive” throughout.
`C[C@@H]1O[C@@H](OC[C@H]2O[C@@H](Oc3cc(O)cc4c3C(=O)C(O)(Cc3ccc(O)cc3)O4)[C@H](O)[C@@H](O)[C@@H]2O)[C@H](O)[C@H](O)[C@H]1O` (stereo partly specified): the Potency entry in experiment [1], in experiment [2], in experiment [3], in experiment [4], in experiment [5] and in experiment [6] was “inactive” each time. For the same compound, in experiment [7], the Potency entry was “inactive”.
With `C[C@H](NC(c1cccc(C[P+](=O)O)c1)[C@H](C)O)c1ccc(Cl)c(Cl)c1` (stereo partly specified), the Potency result in experiment [1], in experiment [2], in experiment [3], in experiment [4], in experiment [5] and in experiment [6] was “inactive” throughout. Besides, in experiment [7], the Potency entry is “inactive”.
As to `CN[C@@H]1[C@H](O[C@H]2[C@H](O[C@@H]3[C@@H](O)[C@H](O)[C@@H](N=C(N)N)[C@H](O)[C@H]3N=C(N)N)O[C@@H](C)[C@]2(O)C=O)O[C@@H](CO)[C@H](O)[C@H]1O`, the Potency result in experiment [1], in experiment [2], in experiment [3], in experiment [4], in experiment [5] and in experiment [6] was “inactive” throughout. In experiment [7], the Potency entry was “inactive”.
For `OCc1ccc(O[C@@H]2O[C@H](CO)[C@@H](O)[C@H](O)[C@H]2O)cc1`, the Potency result in experiment [1], in experiment [2], in experiment [3], in experiment [4], in experiment [5] and in experiment [6] was “inactive” in each case. The Potency entry in experiment [7] was “inactive”.
With `C/C(=C\CC[C@@H](C)[C@H]1CC(O)[C@@]2(C)C3CC[C@H]4C(C)(C)[C@@H](OC5OCC(O)C(O)C5OC5OC(CO)C(O)C(O)C5O)CC[C@@]45C[C@@]35CC(O)[C@]12C)C(=O)O` (stereo partly specified), the Potency entry in experiment [1], in experiment [2], in experiment [3], in experiment [4], in experiment [5] and in experiment [6] was “inactive” each time. Moreover, the Potency result in experiment [7] is “inactive”.
In the case of `NC1CCCCN(c2c(F)cc3c(=O)c(C(=O)O)cn(C4CC4)c3c2Cl)C1` (stereo unspecified), the Potency result in experiment [1], in experiment [2], in experiment [3], in experiment [4], in experiment [5] and in experiment [6] was “inactive” each time. For the same compound, the Potency result in experiment [7] is “inactive”.
Regarding `C=C1C[C@]23C[C@H]1CC[C@H]2[C@@]1(C)CCC[C@@]2(C)C(=O)O[C@@H]([C@@H]3O)[C@@H]12`, the Potency result in experiment [1], in experiment [2], in experiment [3], in experiment [4], in experiment [5] and in experiment [6] was “inactive” each time. For the same compound, the Potency entry in experiment [7] was “inactive”.
Regarding `CC1(C)C2CC=C(COC3OC(COC4OCC(O)(CO)C4O)C(O)C(O)C3O)C1C2` (stereo unspecified), the Potency result in experiment [1], in experiment [2], in experiment [3], in experiment [4], in experiment [5] and in experiment [6] was “inactive” each time. The Potency entry in experiment [7] was “inactive”.
Regarding `O=C1Nc2ccccc2C(O)(c2ccccc2)C1O` (stereo unspecified), the Potency result in experiment [1], in experiment [2], in experiment [3], in experiment [4], in experiment [5] and in experiment [6] was “inactive” throughout. The Potency entry in experiment [7] was “inactive”.
With `CC(=O)O[C@H]1[C@H](O[C@H]2[C@@H]3C=CO[C@@H](O[C@@H]4O[C@H](CO)[C@@H](O)[C@H](O)[C@H]4O)[C@@H]3[C@@]3(CO)O[C@@H]23)O[C@@H](C)[C@H](OC(=O)/C=C/c2ccccc2)[C@H]1OC(=O)/C=C/c1ccccc1`, the results for the outcome in experiment [1] and in experiment [4] were “inactive [at 9.23 µM]” and “inactive [at 11.6 µM]”, respectively. Further, the Potency result in experiment [2] and in experiment [3] was “inactive” in each case. In addition, in experiment [5], the activity change, negative = thiol reactive is 2.44% [at 11.5 µM]. In addition, the activity, negative = inhibition in experiment [6] is 2.49% [at 11.6 µM]. Further, the redox activity (% of DA3003) in experiment [7] was 5.63% [at 11.5 µM].
Take `OC[C@H]1O[C@@H](O[C@H]2[C@H](OCCc3ccccc3)O[C@H](CO)[C@@H](O)[C@@H]2O)[C@H](O)[C@@H](O)[C@@H]1O`: the Potency entry in experiment [1], in experiment [2], in experiment [3], in experiment [4], in experiment [6] and in experiment [7] was “inactive” in each case. Besides, the Potency in experiment [5] is 10300 nM (active).
For the compound `Nc1nc2c(ncn2[C@@H]2O[C@@H]3COP(=O)(O)O[C@H]3[C@H]2O)c(=O)[nH]1`, the Potency result in experiment [1], in experiment [2], in experiment [3], in experiment [4], in experiment [5] and in experiment [6] was “inactive” in each case. For the same compound, the Potency result in experiment [7] is “inactive”.
